Hits are enriched below; roughly 6% of the tested compounds scored in any of these assays.
D1 PAM – human D1 dopamine receptor positive modulation. potentiation, % at 10 µM. 0.036% of 360,000 active. AID 504651. P21728. HEK293 TREx D1 cells, calcium flux, dopamine EC20 potentiation; in the data active means potentiation above about 30%; further: 0% is about no effect
Target sequence (P21728 whole entry, looked up): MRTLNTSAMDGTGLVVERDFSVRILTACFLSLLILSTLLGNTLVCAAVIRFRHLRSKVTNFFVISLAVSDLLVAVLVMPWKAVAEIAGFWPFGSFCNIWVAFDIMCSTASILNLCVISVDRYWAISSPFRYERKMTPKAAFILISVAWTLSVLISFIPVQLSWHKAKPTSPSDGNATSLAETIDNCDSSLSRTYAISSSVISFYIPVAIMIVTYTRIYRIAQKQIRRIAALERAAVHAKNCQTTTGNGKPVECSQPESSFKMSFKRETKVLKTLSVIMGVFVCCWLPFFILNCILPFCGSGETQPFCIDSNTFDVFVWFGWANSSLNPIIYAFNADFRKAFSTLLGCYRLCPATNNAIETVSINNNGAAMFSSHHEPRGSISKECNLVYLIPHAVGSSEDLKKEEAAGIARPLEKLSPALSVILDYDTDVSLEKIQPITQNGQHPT
D1 antag – antagonists of human D1 dopamine receptor; AID 504652; 3.2% of 360,000 active; P21728; HEK293 TREx D1 cells, calcium flux, dopamine EC80; active compounds read low; activity change, negative = inhibition, % at 10 µM; in the data active means activity change below about -30%; further: on the % scale 0 is the no-effect control and ±100 the full control effect
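Kinetic fluorescence of a calcium dye serves as the read-out. D1-expressing Hek293 Trex cells, induced overnight at 30 C, are exposed to compound for 180 s before an EC80 dopamine addition, then read 180 s further.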
DRD3 antagonist – D3 dopamine receptor (human) antagonism; P35462; max response, negative = inhibition, %; 2.5% of 360,000 active; D3R cells, DiscoveRx beta-arrestin luminescence, antagonist mode; active compounds read low; in the data active means max response below about -50%; inconclusive means no clear call, values can overlap the other calls; further: on the % scale 0 is the no-effect control and ±100 the full control effect
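Cells plated overnight at 1500 cells/well, then exposed to library compounds with dopamine controls for 90 minutes at 37 degrees C. DiscoveRx reagent added for 30–60 minutes at room temperature; luminescence read, quantitative HTS format.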
D3 ag – activates the human D3 dopamine receptor. AID 652048. D3R DiscoveRx beta-arrestin cells, luminescence, 90 min. P35462. max activation, %. 0.58% of 410,000 active; in the data active means max activation above about 30%; further: 0% is about no effect
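Agonist mode: compounds and dopamine controls were applied to plated cells for 90 min at 37 degrees C after an overnight attachment at 1500 cells/well. Luminescent read-out followed 30 - 60 minutes at room temperature with DiscoveRx detection reagent.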
D1 agonist – activates the human D1 dopamine receptor; 1% of 360,000 active; P21728; HEK293 T-REx D1 cells, calcium flux, agonist mode; activation, % at 2 µM; in the data active means activation above about 30%; further: 0% is about no effect
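Inducible HEK293 T-REx D1 cells, force-coupled to calcium signalling, were plated at 4000 cells/well with tetracycline and held overnight at 30 C. After no-wash calcium dye loading, compound-evoked calcium rise over 180 s flagged agonists.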
* hit, by the source's call; ? = inconclusive; · = no result shown.

SMILES	D1 PAM	D1 antag	DRD3 antagonist	D3 ag	D1 agonist
Cc1ccc(CN(Cc2ccco2)S(=O)(=O)c2ccc(S(=O)(=O)NCC3CCCO3)cc2)cc1 (centres undefined)	-4	-36*	19	3	23
Oc1ccccc1C1=Nc2ccccc2N=C(c2ccco2)C1	4	12	8	-18	0
CCOC(=O)CSc1nnc(CNC(=O)c2ccc(S(=O)(=O)N3CCCC3)cc2)n1C	-2	7	18	-1	54*
COC(=O)C1=CNC=C(C(=O)OC)C1c1ccc(C(=O)OC)cc1	-4	-6	-5	3	38*
COc1cccc(OCCCN2CCCCC2)c1	4	5	-13	-43	3
CC(C)(C)c1ccc(C(=O)N2CCC2(C)C(=O)Nc2cccc3ccccc23)cc1 (centres undefined)	·	·	0	3	·
O=C(O)c1ccccc1-c1nnc2c(Cl)cc(C(F)(F)F)cn12	-3	-38*	-21	0	1
COc1cc2c(cc1OC)n(CC(=O)c1cc(C)ccc1C)c(=O)n1nc(CCn3nc(C)cc3C)nc21	1	-14	·	2	1
CCN1CCN(c2ncc3c(n2)CCN(CC(C)C)C3)CC1	1	-9	·	-6	3
Cc1ccccc1Nc1nc(NCc2ccco2)c2ccccc2n1	-16	-36*	-2	-11	9
CC(C)(Oc1ccc(C2CCCc3ccccc32)cc1)C(=O)O (centres undefined)	·	·	·	-10	·
COc1ccc(Br)cc1/C=N/NC(=O)c1cc(OC)c(OC)c(OC)c1	-4	-7	32	2	3
O=C(CC(c1cccs1)N1Cc2ccccc2C1=O)Nc1ccccc1 (centres undefined)	-2	6	·	-1	0
O=C(NC(=S)NCCC1=CCCCC1)c1cncc(Br)c1	-7	-32*	2	-1	0
CC(C)[C@H]1C(=O)Nc2ccccc2N1C(=O)N[C@@H](Cc1ccccc1)C(=O)N[C@@H](Cc1ccccc1)C(=O)O	0	-31*	-7	14	0
CS(=O)(=O)c1sc(C#N)c2c1C(=O)CC(c1ccccc1)C2 (centres undefined)	-12	-72*	-132*	-19	2
CC1(C)CCCC(C)(C)N1CC(O)COCCOc1ccc(Br)cc1 (centres undefined)	-2	-6	4	3	39*
Cc1cccc(NC(=O)c2nc[nH]c2C(=O)N[C@@H](C)C(=O)OCc2ccccc2)c1	-4	-33*	39	10	2
O=C(NCc1cccnc1)c1ccc2sc([C@H]3C[C@H](O)[C@@H](CO)O3)nc2c1	·	·	-69*	-4	·
Cc1ccc(C(NC(=O)c2cccc(S(=O)(=O)N3CCN(C)CC3)c2)c2ccccc2)cc1 (centres undefined)	-1	-66*	9	-9	5
O=C(NCCc1ccccc1)/C(=C\c1ccc([N+](=O)[O-])cc1)NC(=O)c1ccco1	-3	-38*	8	2	6
C=CCOC(=O)C1=C(C)NC(SC)=C(C#N)C1c1cccs1 (centres undefined)	-6	-20	0	0	0
CCOc1cccc2sc(N3CCN(C(=O)c4ccc5c(c4)CCCC5)CC3)nc12	13	·	·	0	-1
CCCCCCCCCCCCCC[n+]1ccc(C)cc1	·	·	·	0	·
COc1cc(OC)cc(C(=O)NC(=S)Nc2ccc(N3CCCC3)cc2)c1	-5	-35*	3	-2	0
SMILES	D1 PAM	D1 antag	DRD3 antagonist	D3 ag	D1 agonist
O=C(/C=C/c1ccc2c(c1)OCO2)NCCSCc1c(Cl)cccc1Cl	-7	-32*	?	-8	42*
Cc1ccc(S(=O)(=O)N2CCc3cc(C(=O)Nc4c(F)cccc4F)ccc32)cc1	-1	0	·	5	3
COc1cccc(OC)c1OCCCOc1c(OC)cccc1OC	-2	-13	-4	-2	4
Cc1cccc(NC(=O)C2CCN(c3nnc(-n4c(C)ccc4C)s3)CC2)c1C	-3	1	·	-1	1
CCc1ccc(C(=O)c2cn(Cc3ccc(F)cc3)c3cc(OC)c(OC)cc3c2=O)cc1	0	12	·	3	0
CCOC(=O)C1CCN(c2ccccc2CN2CCN(c3ccccc3OCC)CC2)CC1	-13	-19	-75*	-11	1
CC(C)COc1ccc(C(=O)N2CCCCC2CCN2CCOCC2)cc1 (centres undefined)	2	-18	·	6	3
COc1c(C)cc(Br)cc1C(=O)Nc1ccc(S(N)(=O)=O)cc1	-6	-61*	9	1	1
Oc1ccc(C=NNc2ccccn2)c(O)c1	·	·	-61*	1	·
Cc1ccc(/C=C/C(=O)N2CCC(c3nc4ccccc4o3)CC2)cc1	-1	-8	·	-3	1
Cc1ccc(-n2c(C)cc(/C=C3\SC(=O)NC3=O)c2C)cc1	-6	-36*	-1	-2	10
COc1ccc(CCNC(=S)NC2CCN(Cc3ccccc3)CC2)cc1	-3	-28	-83*	-20	42*
Cc1nn(Cc2cccc(C(=O)NN)c2)c(C)c1Cl	-5	7	-24	2	2
Cc1cccc(CCNC(=O)c2ccc(CSCc3cccc(Cl)c3)o2)c1	-1	1	·	4	-1
Clc1ccc(OCCCCN2CCCCC2)cc1	-5	-39*	-62*	-25	26
Cc1cccc(C)c1N1CCN(C(=O)Nc2ccc3c(c2)OCCO3)CC1	-6	-34*	?	-3	20
COc1cccc(COC(=O)C2CCN(C(=O)c3ccc(F)cc3)CC2)c1OC	-11	-45*	12	2	19
CCOc1ccc(N(CC)S(=O)(=O)N2CCCC(C(=O)NCc3ccccc3Cl)C2)cc1 (centres undefined)	-6	-1	·	-14	9
CC(=O)c1ccc(OCCCC(=O)N2CCN(S(=O)(=O)c3ccc(C)cc3C)CC2)cc1	-10	-31*	19	5	8
Cc1cc(C)c2c(-n3cccc3)c(C(=O)NCc3cccc(F)c3)sc2n1	-1	15	·	-6	0
COC(=O)/C=C1/N/C(=N\c2nc(C)cc(C)n2)N(c2ccccc2)C1=O	0	-7	-13	20	1
COc1ccccc1NC(=O)c1ccc(NC(=O)COC(=O)C2CC2C)cc1 (centres undefined)	-7	-43*	11	-6	0
CNC(=O)c1cc2n(n1)CCCN(Cc1ccc(F)cc1)C2=O	0	-9	·	2	3
Cc1cccc(Nc2nc(-c3c(C)nc4ccccn34)cs2)c1	-2	-46*	11	15	8
CNCC(=O)N[C@@H](CCCN=C(N)N)C(=O)N[C@H](C(=O)N[C@@H](Cc1ccc(O)cc1)C(=O)N[C@H](C(=O)N[C@@H](Cc1cnc[nH]1)C(=O)N1CCC[C@H]1C(=O)N[C@@H](C)C(=O)O)C(C)C)C(C)C	·	·	·	14	·

Compound activity (PubChem)
